GRIN3A LBD mod: binders of NR3A ligand-binding domain, primary screen, biophysical, differential scanning fluorimetry, uHTS; hit rate 2.5% among 340,000; Glutamate receptor ionotropic, NMDA 3A (GRIN3A) ligand-binding domain; NR3A LBD differential scanning fluorimetry, Tm shift; 0% = protein alone, 100% = glycine-bound protein; Tm shift relative to glycine control, % at 25 µM;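 active means melting temperature shift of at least 10% of the positive control shift, at one fixed dose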
FAS-TE inh: FAS thioesterase domain inhibitors, primary screen, biochemical, fluorescence intensity, uHTS; hit rate 0.67% among 360,000; inhibition, % at 15 µM; recombinant FAS-TE, OMFH fluorogenic substrate, fluorescence endpoint; Fatty acid synthase (Homo sapiens), P49327;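 active means compounds whose normalised, plate-corrected inhibition of enzyme fluorescence in the single-dose primary screen is 50% or more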
aDG glyco up: activators of alpha-DG glycosylation, primary screen, uHTS, Pro5-aDG cells, AlphaScreen; alpha-DG glycosylation AlphaScreen (IIH6); 0% Pro5, 100% B10-LARGE cell signal; activation, % at 10 µM; hit rate 0.22% among 360,000; AID 624168, 2012;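 active means activation of at least 8% versus controls, or a plate z-score of at least 8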;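 further: Pro5 are CHO cells carrying HIG-tagged alpha-DG that lacks glycosylation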
ADAM10 inh: human ADAM10 inhibitors, primary screen, biochemical, QFRET, HTS. recombinant ADAM10, EDANS/DABCYL FRET peptide cleavage, 3 h. hit rate 0.62% among 370,000. Disintegrin and metalloproteinase domain-containing protein 10 (Homo sapiens), O14672. inhibition, % at 7 µM. AID 720582, 2013;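 active means inhibition above a per-campaign cutoff equal to the mean of compounds falling between control-based bounds plus 3 SD, cut at about 20% in these data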
ADAM17 inh: ADAM17 inhibitors, primary screen, biochemical, QFRET | recombinant ADAM17, EDANS/DABCYL FRET peptide cleavage | inhibition, % at 6.95 µM | hit rate 0.83% among 370,000;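 active means inhibition above the mean of compounds lying between control limits plus 3 SD, set per campaign, cut at about 8.5% in these data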
Of the large screens only hits and unclear results are named; the others gave an inactive call. Hits are enriched below; roughly 4% of the tested compounds scored in any of these assays.

O=C(c1cnn2c(C(F)(F)F)cc(-c3cccs3)nc12)N1CCCC1	none
O=C(COc1cccc(NC(=O)c2ccccc2)c1)c1ccccc1	none
CCOc1ccccc1OCCCC(=O)NC1=NCCS1	none
CN(C)C(=O)COC(=O)c1cc(Cl)cc(Cl)c1N	none
COc1ccc(C(=O)Nc2ccc(Cc3ccncc3)cc2)cc1Br	none
O=C(Cc1cccs1)Nc1cccc(-c2nc3cc4ccccc4cc3[nH]2)c1	GRIN3A LBD mod 28
O=C(O)CS(=O)(=O)c1ccc(Oc2ccc(S(=O)(=O)CC(=O)O)cc2)cc1	GRIN3A LBD mod 11.1 (no result: FAS-TE inh, aDG glyco up)
O=C(C=Cc1ccc(OCc2ccccc2)cc1)c1c(F)cccc1F	none (no result: GRIN3A LBD mod, FAS-TE inh, aDG glyco up)
Cc1ccc(C)c(NS(=O)(=O)c2cc(C(=O)Nc3ccccc3-c3ccccc3)ccc2C)c1	none
CN(C)S(=O)(=O)c1ccc(NC(=O)/C=C/c2ccccc2Cl)cc1	GRIN3A LBD mod 26.6
CCOc1ccc(/C=N/NC(=O)c2nnn(-c3nonc3N)c2COc2ccc(F)cc2)cc1	GRIN3A LBD mod 39
CN(C(=O)c1cccc(NC(=O)Cc2ccc(NC(=O)C3CCCN(S(=O)(=O)c4cccc([N+](=O)[O-])c4)C3)cc2)c1)C1CCC1 (configuration not stated)	GRIN3A LBD mod 11.4
O=C(/C=C/c1cccc([N+](=O)[O-])c1)OC1CCCCC1=O (configuration not stated)	GRIN3A LBD mod 12
COc1ccccc1N1CCN(S(=O)(=O)c2ccc3nc(-c4ccccc4)[nH]c3c2)CC1	none
Fc1cc(F)c2nc(Nc3nc4cc5c(cc4s3)OCO5)sc2c1	GRIN3A LBD mod 16
CCCCNC(=O)CCC(=O)N1CCN(C(c2ccccc2)c2ccccc2)CC1	none
CC(C)(C)N1C(=O)[C@H]2[C@@H](c3ccc(Br)cc3)N3C(=O)N(c4ccccc4)C(=O)[C@@]3(C)[C@H]2C1=O	none
Cc1cccc2c1N(C)C(=O)C2=O	none
COc1cc(/C=C2/SC(=Nc3ccc(O)cc3)NC2=O)cc(OC)c1O	GRIN3A LBD mod 11
Cc1ccc(NC(=O)/C(=C/c2cccc([N+](=O)[O-])c2)NC(=O)C2CCCCC2)cc1	none
CCOC(=O)c1ccc(NC(=O)c2cccc(S(=O)(=O)N3c4ccccc4CC3C)c2)s1 (configuration not stated)	GRIN3A LBD mod 25
N#Cc1cc2ccccc2nc1SCC(=O)Nc1ccccc1N1CCOCC1	none
O=C(CCOc1cccc(Br)c1)Nc1ccc(F)c(S(=O)(=O)N2CCOCC2)c1	none
O=C(CN1C(=O)c2cccc3cccc1c23)NCC1CCCO1 (configuration not stated)	GRIN3A LBD mod 16
CS(=O)(=O)Nc1ccc(Oc2ncccn2)cc1	none
O=C(/C=C/c1ccccc1Cl)Nc1ccccc1	GRIN3A LBD mod 20.1
Cc1cccc2cc(CN(Cc3ccc(F)cc3)C(=O)N(C)C)c3nnnn3c12	GRIN3A LBD mod 12
CCCCNC(=O)c1ccc(N2CCOCC2)c(NS(=O)(=O)c2ccc(OC)cc2)c1	none
COc1ccccc1CN(Cc1cc2cc(C)cc(C)c2[nH]c1=O)Cc1nnnn1CC1CCCO1 (configuration not stated)	none (no result: GRIN3A LBD mod)
Cc1cc2ncc(S(=O)(=O)C(C)(C)C)c(N)n2n1	none
O=C(Nc1cccc(C(=O)Nc2ccccc2C(=O)O)c1)c1cccc(Cl)c1	GRIN3A LBD mod 14
